For four molecules, composite z-score and z-score results are on record in PubChem BioAssay.

Assay [1] relates to Wnt5a (protein binding on small-molecule microarray). Kind of assay: Wnt5a binders on small-molecule microarray, primary screen, biophysical, 635/667 nm fluorescence (AID 1142).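 Also: fluorescence read at 667 nm with signal to noise per printed feature.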 As to conditions: 635 nm fluorescence, higher = more signal.
The nature of assay [2]: cell viability in Huh7 cells, primary screen, cytotoxicity control for HCV replication inhibitor project, CellTiter-Glo luminescence, basal, 48 h (AID 1143).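 Also: Huh7 hepatoma cells carrying a hepatitis C replication reporter with no stimulus; test concentration not given here.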 As to conditions: Huh7 HCV replicon, higher = more signal, called active from +8 up or from −8 down. A general note: Cellular ATP, detected with luciferase, serves as a proxy for viable cell number.
Assay [3] is described as follows: P. aeruginosa biofilm formation inhibitors, primary screen, PAO1 strain, BacTiter-Glo luminescence, LB-PBS (AID 1144). To be noted: 12 h, higher = more signal.
A short description of assay [4]: CREB reporter modulators without forskolin, primary screen, cell-based, PC12, CRE-LacZ reporter, unstimulated (AID 1145). To be noted: no forskolin, luminescence, 4.5 h, higher = more signal, called active from +8 up or from −8 down.
A short description of assay [5]: CREB reporter modulators under forskolin, primary screen, cell-based, PC12, CRE-LacZ reporter, forskolin-stimulated (AID 1146).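 Also: PC12 cells with 6xCRE LacZ reporter stimulated by forskolin 10 µM; beta-galactosidase reporter signal reflecting CREB driven transcription.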 To be noted: luminescence, 4.5 h, higher = more signal, called active from +8 up or from −8 down.
In assay [6] the target is Streptavidin (Streptomyces avidinii) (UniProt P22629). The assay is described as follows: streptavidin binders on small-molecule microarray, primary screen, artefact control for SMM compound annotation, biophysical, 635/667 nm fluorescence (AID 1147).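 Also: signal reflects streptavidin binding to arrayed compounds as a control protein.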 To be noted: streptavidin binding, higher = more signal.
Chain of Streptavidin (Streptomyces avidinii) (P22629 whole entry, looked up): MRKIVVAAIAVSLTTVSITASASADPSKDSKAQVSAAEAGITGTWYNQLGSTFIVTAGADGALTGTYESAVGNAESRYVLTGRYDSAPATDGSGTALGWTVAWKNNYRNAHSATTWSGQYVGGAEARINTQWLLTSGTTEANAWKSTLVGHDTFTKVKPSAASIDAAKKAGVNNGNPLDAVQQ
Assay [7] in a line: small-molecule binders of probe aInhba, primary screen, biochemical, small-molecule microarray, 635/667 nm fluorescence (AID 1148).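 Also: score merges 667nm spot fluorescence with signal-to-noise for antibody binding to printed compounds.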 To be noted: higher = more signal.
Assay [8] has as its target Torsin-1A (Homo sapiens) (UniProt O14656). Kind of assay: torsin A binders from cell lysate, primary screen, small-molecule microarray, wild-type, 635/667 nm (AID 1149). As to conditions: COS7 hTOR1A-WT lysate, 635 nm fluorescence, higher = more signal.
Assay [9] has the same target. The assay is described as follows: small-molecule binders of mutant TOR1A in lysate, primary screen, cell lysate, small-molecule microarray, COS7 lysate, 635/667 nm fluorescence (AID 1150).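 Also: score pools 667 nm emission and signal to noise measuring lysate protein binding.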 As to conditions: COS7 hTOR1A mutant lysate, 635 nm fluorescence, higher = more signal.
Assay [10] deals with Sonic hedgehog protein (Shh). Kind of assay: small-molecule binders of Shh protein, primary screen, biochemical, small-molecule microarray, 635/667 nm fluorescence (AID 1151).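 Also: Shh protein binding to compounds spotted on small-molecule microarray slides; score combines spot fluorescence intensity with signal-to-noise across triplicate slides.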 To be noted: small-molecule microarray binding, 635 nm fluorescence; higher = more signal.
Assay [11] in a line: E. coli DRC41 culture turbidity changes, primary screen, E. coli filamentation inducer project, strain DRC41, OD650, 48 h (AID 1152).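 Also: E. coli MC1000 strain DRC41 lacking acrAB efflux pump and sulA.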 As to conditions: E. coli DRC41 (acrAB sulA), higher = more signal, called active from +8 up or from −8 down.
The nature of assay [12]: small-molecule binders of probe aLefty1, primary screen, biochemical, small-molecule microarray, 635/667 nm fluorescence (AID 1153).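 Also: score merges spot fluorescence with signal-to-noise ratio from the scanned slide images.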 As to conditions: higher = more signal.
Assay [13] can be described thus: PSAC antagonists in infected red cells, primary screen, cell-based, P. falciparum Indochina, OD700, 1 h (AID 1154). To be noted: P. falciparum Indochina infected RBC osmotic lysis, higher = more signal, called active from +8 up or from −8 down.
The nature of assay [14]: PSAC antagonists in infected red cells, primary screen, cell-based, P. falciparum Indochina, OD700, 2 h (AID 1155).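 Also: lysis reports solute entry through the parasite surface anion channel PSAC; channel blockers reduce lysis of infected cells.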 To be noted: P. falciparum Indochina infected erythrocytes, osmotic lysis OD700; higher = more signal, called active from +8 up or from −8 down.
Assay [15] can be described thus: osmotic lysis modulators in infected erythrocytes, primary screen, PSAC antagonist project, cell-based, P. falciparum Indochina, OD700, 3 h (AID 1156). To be noted: higher = more signal, called active from +8 up or from −8 down.
The nature of assay [16]: PSAC antagonists in infected red cells, primary screen, cell-based, P. falciparum Indochina, OD700, 18 h (AID 1157). To be noted: P. falciparum Indochina infected erythrocytes, osmotic lysis OD700, 18 h; higher = more signal, called active from +8 up or from −8 down.
A short description of assay [17]: modulators of S6 phosphorylation in cells, primary screen, cell-based, A549, cytoblot, luminescence, serum-stimulated (AID 1158).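 Also: serum-stimulated A549 lung adenocarcinoma cells; signal is phosphorylated S6 detected by cytoblot immunostaining with HRP secondary.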 To be noted: A549 phospho-S6 cytoblot, 5 h, higher = more signal.
For assay [18], the target named is NADPH oxidase 2 (Homo sapiens) (UniProt P04839). Kind of assay: NOX2-dependent H2O2 signal modulators, primary screen, NOX inhibitor project, cell-based, HEK293-NOX2, PMA-stimulated, Amplex Red fluorescence (AID 1159). Also: test concentration not given here. As to conditions: 45 min, higher = more signal, called active from +8 up or from −8 down.
Chain of NADPH oxidase 2 (Homo sapiens) (P04839 whole entry, looked up): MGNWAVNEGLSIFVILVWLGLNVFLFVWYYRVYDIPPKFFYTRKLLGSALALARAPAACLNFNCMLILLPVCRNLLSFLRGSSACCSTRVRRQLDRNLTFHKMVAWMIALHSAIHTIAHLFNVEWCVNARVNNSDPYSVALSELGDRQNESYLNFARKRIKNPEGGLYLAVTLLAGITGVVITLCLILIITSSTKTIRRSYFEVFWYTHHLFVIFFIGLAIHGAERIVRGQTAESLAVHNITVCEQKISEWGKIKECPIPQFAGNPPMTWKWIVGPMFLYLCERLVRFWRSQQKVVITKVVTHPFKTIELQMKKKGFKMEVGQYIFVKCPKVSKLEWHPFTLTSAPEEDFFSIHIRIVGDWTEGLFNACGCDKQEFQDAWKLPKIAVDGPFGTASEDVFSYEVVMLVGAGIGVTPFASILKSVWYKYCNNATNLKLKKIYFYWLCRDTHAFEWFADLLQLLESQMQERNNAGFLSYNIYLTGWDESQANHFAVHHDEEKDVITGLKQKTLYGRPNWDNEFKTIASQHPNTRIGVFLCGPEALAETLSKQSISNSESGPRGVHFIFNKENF
The target of assay [19] is NADPH oxidase 4 (Homo sapiens) (UniProt Q9NPH5). Kind of assay: NOX4-dependent H2O2 signal modulators, primary screen, NOX inhibitor project, cell-based, HEK293-NOX4, tetracycline-induced, Amplex Red fluorescence (AID 1160). To be noted: 45 min, higher = more signal, called active from +8 up or from −8 down.
Chain of NADPH oxidase 4 (Homo sapiens) (Q9NPH5 whole entry, looked up): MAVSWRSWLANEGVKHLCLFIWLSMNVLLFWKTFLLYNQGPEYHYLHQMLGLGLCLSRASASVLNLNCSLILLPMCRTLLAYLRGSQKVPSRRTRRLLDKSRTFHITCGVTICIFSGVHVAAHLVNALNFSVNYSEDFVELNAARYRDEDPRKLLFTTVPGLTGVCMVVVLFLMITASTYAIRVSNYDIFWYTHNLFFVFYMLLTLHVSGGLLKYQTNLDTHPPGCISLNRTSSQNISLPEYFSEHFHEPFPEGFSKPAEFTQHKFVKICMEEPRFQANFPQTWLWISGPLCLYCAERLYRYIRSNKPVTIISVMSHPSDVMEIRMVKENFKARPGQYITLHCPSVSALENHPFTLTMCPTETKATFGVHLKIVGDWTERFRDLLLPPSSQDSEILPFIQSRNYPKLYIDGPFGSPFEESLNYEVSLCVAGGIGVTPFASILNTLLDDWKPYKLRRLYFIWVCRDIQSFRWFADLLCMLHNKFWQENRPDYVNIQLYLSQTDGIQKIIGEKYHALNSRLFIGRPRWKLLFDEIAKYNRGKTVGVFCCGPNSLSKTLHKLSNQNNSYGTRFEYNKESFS
The target of assay [20] is NADPH oxidase 5 (Homo sapiens) (UniProt Q96PH1). Kind of assay: NOX5-dependent H2O2 signal modulators, primary screen, NOX inhibitor project, cell-based, HEK293-NOX5, Amplex Red fluorescence (AID 1161). To be noted: HEK293-NOX5, ionomycin, 45 min, higher = more signal.
Chain of NADPH oxidase 5 (Homo sapiens) (Q96PH1 whole entry, looked up): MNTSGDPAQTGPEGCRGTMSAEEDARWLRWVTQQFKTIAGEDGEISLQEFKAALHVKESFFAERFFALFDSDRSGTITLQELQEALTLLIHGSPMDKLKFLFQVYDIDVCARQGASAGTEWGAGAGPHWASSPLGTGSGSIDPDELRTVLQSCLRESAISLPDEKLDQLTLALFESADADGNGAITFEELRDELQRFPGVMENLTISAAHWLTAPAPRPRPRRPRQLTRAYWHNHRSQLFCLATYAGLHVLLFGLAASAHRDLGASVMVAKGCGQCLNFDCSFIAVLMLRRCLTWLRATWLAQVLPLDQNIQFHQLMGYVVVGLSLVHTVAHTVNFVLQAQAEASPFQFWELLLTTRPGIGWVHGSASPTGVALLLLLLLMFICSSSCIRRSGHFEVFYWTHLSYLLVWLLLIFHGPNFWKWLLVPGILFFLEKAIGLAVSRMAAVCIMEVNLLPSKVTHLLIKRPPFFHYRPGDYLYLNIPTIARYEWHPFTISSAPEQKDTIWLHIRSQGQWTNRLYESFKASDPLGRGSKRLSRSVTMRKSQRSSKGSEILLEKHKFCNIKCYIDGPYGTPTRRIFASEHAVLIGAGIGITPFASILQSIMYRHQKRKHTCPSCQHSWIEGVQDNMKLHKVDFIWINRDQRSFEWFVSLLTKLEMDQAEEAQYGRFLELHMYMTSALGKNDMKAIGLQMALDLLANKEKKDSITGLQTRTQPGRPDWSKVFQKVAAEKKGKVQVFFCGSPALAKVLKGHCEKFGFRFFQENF

Calls of active or inactive are those of the source. Unless noted, no rule for the calls is given here.

Chain of Torsin-1A (Homo sapiens) (O14656 whole entry, looked up): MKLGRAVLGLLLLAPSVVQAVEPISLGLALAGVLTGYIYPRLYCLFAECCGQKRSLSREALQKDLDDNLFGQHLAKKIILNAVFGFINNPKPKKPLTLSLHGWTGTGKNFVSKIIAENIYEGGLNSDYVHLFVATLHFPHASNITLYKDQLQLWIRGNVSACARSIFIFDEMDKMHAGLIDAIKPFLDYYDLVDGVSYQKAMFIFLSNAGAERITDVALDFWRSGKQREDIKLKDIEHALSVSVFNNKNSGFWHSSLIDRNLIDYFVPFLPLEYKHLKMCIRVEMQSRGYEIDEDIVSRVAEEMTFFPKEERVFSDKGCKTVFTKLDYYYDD

`CC(=O)OC[C@H]1O[C@H](CC=NOC[C@@H](O)COCc2ccco2)C=C[C@@H]1OC(C)=O`: the composite z-score in [1] was 0.364; in assay [6], -0.436; in assay [7], -0.183; in assay [8] it was 3.67; in [9] it was 3.65; in assay [10] it was 2.07. In assay [12], the composite z-score was found to be 0.0509. The z-score in [2] is 0.0896 (inactive); in assay [3] it was -0.196 (inactive); in assay [4] it was -0.729 (inactive); in assay [5] it was 0.25 (inactive); in assay [11], 0.241 (inactive); in [13] it was 0.77 (inactive). Further, the z-score was -0.161 (inactive) in assay [14]; 0.482 (inactive) in assay [15]; 0.515 (inactive) in [16]; 0.0978 in assay [17]; -0.431 (inactive) in assay [18]; 0.748 (inactive) in [19]. Also, the z-score in assay [20] is 0.0957.
As for `CO[C@@H]1C=CCC(=O)N[C@@H](C)C(=O)OC[C@@H](NS(=O)(=O)c2ccc(C)cc2)[C@H](C)C=CCC(=O)OC[C@H]1C`, the composite z-score was -0.0979 in assay [1]; -0.536 in assay [6]; -0.304 in assay [7]; 0.527 in assay [8]; 0.514 in [9]; 1.08 in [10]. In addition, the composite z-score in assay [12] was -0.141. In addition, the z-score in [2] was -1.03 (inactive); in assay [3], 0.225 (inactive); in assay [4], 0.155 (inactive); in assay [5] it was -1.23 (inactive); in assay [11], -0.481 (inactive); in [13] it was 0.0412 (inactive). Further, the z-score was 0.149 (inactive) in assay [14]; -0.802 (inactive) in assay [15]; 0.109 (inactive) in assay [16]; -0.327 in [17]; -9.51 (active) in assay [18]; 0.732 (inactive) in [19]. Besides, the z-score in assay [20] is -0.0177.
In the case of `CC(C)(C)N1C(=O)[C@H]2[C@H]3[C@H](O)[C@H](O)CC(=NNC(=O)OCc4ccccc4)[C@H]3CC[C@H]2C1=O`, the composite z-score in [1] is 0.0281; in assay [6], -0.107; in assay [7], 0.125; in assay [8], 0.436; in assay [9], 0.591; in assay [10], 0.897. This molecule also displayed a composite z-score in [12] of -0.0966. Also, the z-score is -3.97 (inactive) in assay [2]; -0.497 (inactive) in [3]; 1.34 (inactive) in assay [4]; 0.549 (inactive) in [5]; -1.57 (inactive) in assay [11]; 0.988 (inactive) in assay [13]. For the same molecule, the z-score in [14] is -0.0262 (inactive); in [15], 0.374 (inactive); in assay [16] it was -1.13 (inactive); in [17] it was 0.827; in [18] it was -1.18 (inactive); in assay [19], -0.074 (inactive). Besides, in assay [20], the z-score is -1.11.
For the molecule `CC(=O)OC[C@H]1O[C@H](CC=NOCC[C@@H]2C=C[C@H](OC(C)=O)[C@@H](COC(C)=O)O2)C=C[C@@H]1OC(C)=O`, the composite z-score in assay [1] is 0.288; in assay [6], 0.162; in [7], -0.0471; in assay [8] it was 1.06; in assay [9], 1.05; in assay [10], 0.654. In assay [12], this molecule returned a composite z-score of 0.0483. Moreover, the z-score is 0.366 (inactive) in [2]; -0.358 (inactive) in assay [3]; 0.848 (inactive) in assay [4]; 1.4 (inactive) in [5]; 0.645 (inactive) in assay [11]; 0.421 (inactive) in assay [13]. For the same molecule, the z-score in assay [14] is 0.678 (inactive); in [15], 0.286 (inactive); in assay [16], 0.219 (inactive); in assay [17], -0.696; in assay [18] it was -0.175 (inactive); in assay [19], 0.484 (inactive). This molecule also displayed a z-score in assay [20] of -0.705.
